PubChem BioAssay
Unmarked numbers belong to inactive results. The rule behind the calls is not given here.

Target: Pantothenate synthetase (Mycobacterium tuberculosis (strain ATCC 25618 / H37Rv)) (UniProt P9WIL5)
Assay: Recombinant Mtb pantothenate synthetase (PanC) inhibitors, coupled enzyme, confirmatory (AID 375);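 note: 0% = full reaction with vehicle and 100% = no enzyme background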
Details: coupled enzyme assay; at 10 µM, hits give high values

Chain of Pantothenate synthetase (Mycobacterium tuberculosis (strain ATCC 25618 / H37Rv)) (P9WIL5 whole entry, looked up): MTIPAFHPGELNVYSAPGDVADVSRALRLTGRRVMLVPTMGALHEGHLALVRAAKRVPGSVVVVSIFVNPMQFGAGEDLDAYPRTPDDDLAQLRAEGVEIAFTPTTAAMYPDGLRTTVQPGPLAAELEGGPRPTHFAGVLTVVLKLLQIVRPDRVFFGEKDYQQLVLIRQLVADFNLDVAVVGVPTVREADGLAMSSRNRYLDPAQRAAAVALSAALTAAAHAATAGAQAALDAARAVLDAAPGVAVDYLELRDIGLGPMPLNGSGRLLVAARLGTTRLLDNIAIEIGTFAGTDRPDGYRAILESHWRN

In order of rising inhibition:
1. COc1ccc(OC)c(-c2cc(C(=O)NCc3cccs3)no2)c1  0%
2. CCN(CC)c1nc2nonc2nc1N(CC)CC  0%
3. CCCCn1cnc2c(c1=O)c1nc3ccccc3nc1n2Cc1ccc2c(c1)OCO2  0%
4. CCOC(=O)C1CCN(C(=O)CSc2n[nH]c(=O)[nH]c2=O)CC1  0%
5. CN(C)S(=O)(=O)c1ccc2c(c1)c(=O)c(C(=O)NCCCN1CCCCCC1)cn2C  0%
6. NC(=O)c1cccc(S(=O)(=O)N2CCCCC2)c1  0%
7. Cc1cc(N2CCN(c3ccccn3)CC2)n2nc(C)nc2n1  1%
8. Cc1cc(NC(=O)C23CCC(C)(C(=O)O2)C3(C)C)no1 (stereo unspecified)  1%
9. O=C(NCCCN1CCN(c2cccc(Cl)c2)CC1)c1ccc(N2CCCC2=O)cc1  1%
10. Cc1ccc(S(=O)(=O)NCCNC(=O)c2ccccc2)cc1  4%
11. COC(=O)/C=c1/s/c(=C(/C#N)C(=O)N2CCOCC2)n(-c2ccccc2)c1=O  4%
12. O=C1CSC(c2cn(-c3ccccc3)nc2-c2ccccc2)N1Cc1ccco1 (stereo unspecified)  4%
13. COc1ccc(N(CC(=O)N2CCN(Cc3ccc4c(c3)OCO4)CC2)S(C)(=O)=O)cc1OC  5%
14. CCOC(=O)N1CCC(NC(=O)c2ccc3c(c2)N(C)CCS3)CC1  6%
15. COc1ccc(N2CCN(C(c3cccs3)c3nnnn3C3CCCC3)CC2)cc1 (stereo unspecified)  6%
16. Cc1cccc(NC(=O)c2oc3c(c2C)C(=O)CC(C)(C)C3)n1  9%
